For 26 compounds, inhibition (viability loss, TRAIL sensitization) results are on record in PubChem BioAssay AID624354 (Sanford-Burnham Center for Chemical Genomics, 2012).

The campaign covered roughly 360,000 compounds. About 3,800 (1.1%) were called active. Many of the other results were omitted from the sample, so actives are more common in it than they were. Unmarked numbers belong to inactive results.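 Rule for the calls: active = compounds causing at least 50% loss of cell viability in the single-dose screen, relative to plate controls; inactive = the rest.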

A short description of the assay: TRAIL-exposed caspase-8 expressing cell killing – NB7+C8 cells, ATPlite luminescence, TRAIL sensitizer project, primary screen (AID 624354). The note with it: at 10 µM, hits give high values.
Consider `CCc1ccc(S(=O)(=O)Nc2ccc(C)c(NS(C)(=O)=O)c2)cc1`, for which the inhibition (viability loss, TRAIL sensitization) was -5.21%.
To `Cc1nn(CC(=O)NCCc2ccccc2)c(=O)c2cc3occc3n12` belongs -1.06%.
Regarding `O=C(Nc1ccc(Cl)cc1)c1cccc(OC(=S)N2CCOCC2)c1`, the inhibition (viability loss, TRAIL sensitization) is 12.3%.
The value for `CCOc1ccc(NC(=O)N(CCC(C)C)C(C)c2ccco2)cc1` (stereo unspecified) was -2%.
To `CCOC(=O)C1CCN(C(=O)Cn2nc(C)c3c(C)n(-c4ccccc4)nc3c2=O)CC1` belongs -20.8%.
On to `Cc1ccc(N2C(=O)C3C(c4ccccc4)(C2=O)C3(c2ccccc2)c2ccccc2)cc1` (stereo unspecified), for which the inhibition (viability loss, TRAIL sensitization) was 11.6%.
With `O=C(NCc1ccccc1)C1C(=O)N(Cc2ccccc2)C(=O)C1C1(O)CCCC1` (stereo unspecified), the inhibition (viability loss, TRAIL sensitization) is -9.54%.
The value for `N#Cc1ccccc1NC(=O)c1ccc2c(c1)OCO2` was 0.697%; that for `Cc1noc(C)c1COC(=O)COc1ccc(-c2ccccc2)cc1` was -21.6%; that for `O=C(COC(=O)c1ccc(O)cc1O)c1ccc2c(c1)OCCO2` was 0.773%.
For the compound `CCCn1c(C)cc(C(=O)COC(=O)c2c(C)nn(-c3ccccc3)c2C)c1C`, the inhibition (viability loss, TRAIL sensitization) was 1.44%.
Regarding `COCOc1cccc(CN2CCC(C)(Oc3ccc(SC)cc3)C2)c1` (stereo unspecified), the inhibition (viability loss, TRAIL sensitization) is 10.9%.
The value for `COc1ccc(OC)c(/C=C/C(=O)c2ccc3c(c2)OCO3)c1` was 12.1%; that for `CS(=O)(=O)c1ccc(C(=O)NNC(=O)c2cccs2)cc1` was -3.16%; that for `O=C(CN1CCCC1)Nc1sc2c(c1C(=O)Nc1ccccc1)CCCC2` was 20.1%.
To `O=[N+]([O-])c1ccc2oc(-c3cccc(O)c3)nc2c1` belongs 24.5%.
The value for `O=C(CN1CCc2cc3c(cc2C1)OCCCO3)Nc1ccccc1` was -22%.
With `Cc1ccc(NC(=O)c2ccc(Oc3ncccn3)cc2)cc1`, the inhibition (viability loss, TRAIL sensitization) was 1.61%.
Regarding `COC(=O)[C@@]12C[C@@H](CC(=O)N3CCCCC3)C(=O)N(Cc3ccc4c(c3)OCO4)C1=CCC(C)(C)C2`, the inhibition (viability loss, TRAIL sensitization) was -12.6%.
To `COc1ccc(NC(=O)/C(Cl)=C(/Cl)S(=O)Cc2ccc(C)cc2)cn1` (stereo unspecified) belongs 95.5% (active); to `COc1ccc(CN2CC(C(=O)NCCc3ccc(Cl)cc3)CC2=O)cc1` (stereo unspecified), 10.4%.
The value for `COC(=O)Cc1[nH]n(-c2nc3ccccc3s2)c(=O)c1C(C)=Nc1ccc(OC)cc1` was 61.1% (active); that for `CCOc1ccc2nc(N(CCCN(C)C)C(=O)c3ccc(C(=O)c4ccccc4)cc3)sc2c1` was 84.6% (active).
As for `NC(=O)c1c(NC(=O)c2ccccc2)sc2c1CCCC2`, the inhibition (viability loss, TRAIL sensitization) was 53.3% (active).
In the case of `Cc1cc(C)n2nc(C(=O)OC(C)C(=O)c3cc(C)c(C)cc3C)nc2n1` (stereo unspecified), the inhibition (viability loss, TRAIL sensitization) is -12.9%.
To `CC1(C(=O)NS(=O)(=O)c2ccccc2)CCN1C(=O)Cc1ccc(-c2ccccc2)cc1` (stereo unspecified) belongs 4.55%.
